The list is not random: actives were taken first. Their share in the collection is about 9%.
G9a block – qHTS Assay for Inhibitors of Histone Lysine Methyltransferase G9a | Histone-lysine N-methyltransferase EHMT2 (Homo sapiens), Q96KQ7 | G9a H3K9 monomethylation, AlphaScreen, 2 h | Potency, µM (top dose mostly 102 µM), inactives show at the highest dose activity, negative = inhibition, hits mostly inhibitors | 350,000 tested, 8.8% active; further: on the % scale 0 is the no-effect control and ±100 the full control effect; nearly all actives have a fitted effect of over 75% in size
Target sequence (Q96KQ7 913-1193 limits assumed): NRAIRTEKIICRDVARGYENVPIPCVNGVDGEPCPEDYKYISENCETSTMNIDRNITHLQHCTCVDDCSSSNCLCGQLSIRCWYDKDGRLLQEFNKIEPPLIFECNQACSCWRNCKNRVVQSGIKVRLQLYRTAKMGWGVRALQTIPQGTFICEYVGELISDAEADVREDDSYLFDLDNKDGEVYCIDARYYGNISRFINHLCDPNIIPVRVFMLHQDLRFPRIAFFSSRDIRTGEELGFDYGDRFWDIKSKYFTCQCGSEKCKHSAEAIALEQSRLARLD
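G9a (20 nM) preincubated 15 min RT with compounds, then 500 nM biotinylated H3K9 peptide and 20 uM SAM added; 2 h RT reaction. Monomethyl-H3K9 product detected by AlphaScreen with anti-H3K9me1 antibody, streptavidin donor and anti-rabbit IgG acceptor beads.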
PLK1 PBD inh – qHTS for Inhibitors of PLK1-PDB (polo-like kinase 1 - polo-box domain): Primary Screen; Serine/threonine-protein kinase PLK1 (Homo sapiens), P53350; AID 720504, 2013; 360,000 tested, 2.8% active; Potency, µM, for the others: max response, negative = inhibition, usual class: inhibitors; Plk1 PBD binding of FITC phosphopeptide, fluorescence polarization; further: series mostly up to about 57 µM; on the % scale 0 is the no-effect control and ±100 the full control effect; nearly all actives have a fitted effect of over 65% in size
BAZ2B inh – qHTS Assay for Inhibitors of BAZ2B; AlphaScreen BAZ2B-H3K14Ac peptide displacement; Potency, µM (top dose mostly 114 µM), for inactives: at the highest dose activity change, negative = inhibition, usual class: inhibitors; 360,000 tested, 4.4% active; further: on the % scale 0 is the no-effect control and ±100 the full control effect; nearly all actives have a fitted effect of over 60% in size
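AlphaScreen displacement: compounds (up to 110uM) incubated 30 min at room temperature with a preformed 50 nM BAZ2B/50 nM biotinylated H3K14Ac peptide complex in PBS pH 7.4 with Tween-20. Donor and acceptor beads at 10 ug/mL final added, 20 min light-protected before reading.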
ALOX12 inh – Primary qHTS assay for inhibitors of human arachidonate 12S-lipoxygenase (ALOX12): Round 2. Potency, µM (top dose mostly 108 µM), for inactives: top-dose activity change, negative = inhibition, most hits filed as inhibitors. purified 12hLO, xylenol orange hydroperoxide absorbance. Polyunsaturated fatty acid lipoxygenase ALOX12 (Homo sapiens), P18054. 580,000 tested, 1.1% active; further: on the % scale 0 is the no-effect control and ±100 the full control effect
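Hydroperoxide product was detected by ferrous iron/xylenol orange as the 573 to 405 nm absorbance ratio. Arachidonic acid at 40 uM (final) was turned over for 30 min at room temperature by 150 nM human 12hLO, pH 7.0 Hepes buffer, after 15 min compound preincubation.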
JMJD2A Tudor – qHTS Assay for Inhibitors of JMJD2A-Tudor Domain | AlphaScreen JMJD2A-Tudor / H3K4me3 peptide binding | 390,000 tested, 4.4% active | AID 504339, 2011 | Potency, µM (highest dose often 114 µM), for inactives: at the top dose activity change, negative = inhibition, most hits filed as inhibitors | Lysine-specific demethylase 4A (Homo sapiens), O75164; further: on the % scale 0 is the no-effect control and ±100 the full control effect; nearly all actives have a fitted effect of over 50% in size
HP1b chromo inh – HTS for Inhibitors of HP1-beta Chromodomain Interactions with Methylated Histone Tails | Chromobox protein homolog 1 (Homo sapiens), P83916 | AlphaScreen HP1-beta / biotin-H3K9me3 peptide binding | Potency, µM (highest dose often 114 µM), for inactives: top-dose activity change, negative = inhibition, hits mostly inhibitors | 390,000 tested, 0.56% active; further: nearly all actives have a fitted effect of over 70% in size
Target sequence (P83916 whole entry, looked up): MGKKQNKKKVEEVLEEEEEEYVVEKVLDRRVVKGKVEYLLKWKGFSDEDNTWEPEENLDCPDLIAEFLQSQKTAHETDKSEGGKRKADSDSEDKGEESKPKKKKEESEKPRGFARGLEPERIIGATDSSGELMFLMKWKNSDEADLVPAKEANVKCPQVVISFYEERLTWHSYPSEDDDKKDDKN
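AlphaScreen: HP1-beta (50 nM) preformed 30 min with biotin-H3(1-18)K9me3 peptide (50 nM) in PBS pH 7.4, 0.01% Tween-20. Compound added for 30 min at RT, then streptavidin donor/nickel chelate acceptor beads (10 ug/mL) for 30 min.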
The depositor's hits bear a star; u = inconclusive; x = no result given; [ ] = remark or other dose. The call rests on the fitted dose curve; in most records, active means well fitted curve in the direction sought with a large enough effect; inconclusive means small, poorly fitted or top-dose-only effect, or another doubt; inactive means no such curve, though single readings can be large; an effect the other way counts as inactive or inconclusive. Potency means the concentration at half of the fitted maximal effect.

SMILES	G9a block	PLK1 PBD inh	BAZ2B inh	ALOX12 inh	JMJD2A Tudor	HP1b chromo inh
O=c1cc(-c2ccncc2)oc2c(-c3ccccc3F)nccc12	x	x	x	-2%[176 µM]	x	x
O=C(Nc1nc(-c2ccccn2)cs1)c1ccc2c(c1)OCCO2	-26%	5%	22µM*	-2%[57.4 µM]	56µM*	45%
Cc1ccc(-c2csc3nc4c5ccccc5c(NCCCN5CCOCC5)nn4c(=O)c23)cc1	x	x	-5%	x	x	x
CC(C)(C)OC(=O)NCc1ccc(CNC(=O)c2nc[nH]c2C(=O)N2CCc3ccccc3C2)cc1	9%[2.33 µM]	-5%	50µM*	14%	-23%	45%
COc1ccc(/C=N/NC2=NS(=O)(=O)c3ccccc32)cc1	-22%	-1%	-7%	20%	-14%	29%
COc1cccc(-c2nc(CS(=O)(=O)CC(=O)Nc3ccc(C(C)=O)cc3)c(C)o2)c1	-24%	-5%	u	0%	-27%	9%
CCN(CC)c1ccc(NC(=O)CCc2c(C)nc3ncnn3c2C)c(C)c1	18µM*	x	-17%	-13%	-17%	15%
O=C1C2C3C=CC(CNS(=O)(=O)c4ccccc4[N+](=O)[O-])(O3)C2C(=O)N1c1ccccc1 (stereo not drawn)	4.5µM*	67µM*	-18%	-8%	u	u
O=C1CNC(=S)N1CCOc1ccccc1	24%	1%	-16%	0%	0%	28%
CC(C)Cc1ccc(CN2C(C)C(=O)N(Cc3cn(Cc4ccco4)nn3)CCS2(=O)=O)cc1 (stereo not drawn)	x	u	x	14µM*	x	x
O=C(O)c1ccc(NC(=S)NC(=O)C(c2ccccc2)c2ccccc2)cc1	-3%	-20%	-27%	u	-17%	1%
CCN(CC)CC(O)Cn1c2ccccc2c2ccccc21 (stereo not drawn)	13%[12.7 µM]	-1%	0%	-18%	-3%	15%
CCOC(=O)c1[nH]c(C)c(C(=O)c2ccc(C)cc2)c1C	26%[59 µM]	-8%	-38%	-16%	u	-4%
O=C(CN1C(=O)NC(c2ccc(Cl)cc2)C2=C1COC2=O)Nc1ccc(C(F)(F)F)cc1 (stereo not drawn)	x	x	x	8.9µM*	x	x
Cc1nn(-c2ccccc2)c(N)c1N=Nc1ccc(Cl)cc1	35µM*	-2%	40µM*	u	45µM*	u
COC(=O)C1=CN(Cc2ccccc2)C=C(C(=O)OC)C1c1ccc(O)c(OC)c1	x	-13%	8%	0%	-10%	29%
O=C(NCCN1CCC(n2c(=O)[nH]c3ccccc32)CC1)c1ccc(Cl)c(Cl)c1	x	-2%	x	32µM*	x	x
Cc1cc(C)c(-c2csc(Cc3nc(-c4cc5ccccc5oc4=O)cs3)n2)cc1C	u	27µM*	17%	6%	u	31%
CCCCC(=O)Nc1nc(C)c(-c2csc(Nc3ccccc3OC)n2)s1	u	-7%	u	u	u	19%
CC(Oc1ccc(F)cc1)C(=O)Nc1cccc(-c2nn[nH]n2)c1 (stereo not drawn)	25µM*	21µM*	-17%	u	-23%	0%
CCC(CC)c1nnc(NC(=O)COc2ccc3c(c2)OCO3)s1	8.9µM*	13µM*	u	u	u	u
COc1cc(F)ccc1CN1CCC(n2nccc2NC(=O)C2CCOC2)CC1 (stereo not drawn)	16%	4%	1%	10%	-8%	41%
CCOC(=O)C1CCCN(C(=O)/C(=C/c2ccco2)NC(=O)c2ccccc2)C1 (stereo not drawn)	40µM*	-5%	-18%	-15%	-25%	4%
Cc1cc(N2CCC(C)CC2)nc2ccc(NC(=O)c3ccccc3)cc12	x	x	x	-25%	x	x
COc1ccccc1N1CCN(/N=C/c2ccc(Cl)c([N+](=O)[O-])c2)CC1	x	-13%	18µM*	u	u	u
SMILES	G9a block	PLK1 PBD inh	BAZ2B inh	ALOX12 inh	JMJD2A Tudor	HP1b chromo inh
Nc1nc(CSc2ccccn2)nc(Nc2ccccc2)n1	6%[59 µM]	-13%	0%	0%	-14%	14%
O=C(CCNC(=O)c1ccco1)Nc1nc(-c2ccccc2)cs1	x	0%	x	-15%	u	-11%
c1coc(-c2nnc(-c3ccco3)nn2)c1	20µM*	-11%	20µM*	u	25µM*	45µM*
N#Cc1ccc2c(c1)nnn2-c1ccccc1	x	4%	x	0%	-1%	36%
CC(=O)c1cccc(S(=O)(=O)N2CCCC(c3nc(-c4ccc(C)o4)no3)C2)c1 (stereo not drawn)	4µM*	-20%	-29%	u	-23%	3%
CCC1(c2ccccc2)NC(=O)N(CC(=O)Nc2ccccc2C(=O)NC2CC2)C1=O (stereo not drawn)	50µM*	0%	4%	0%	-11%	37%
O=C(NNc1nc2ccc(Cl)cc2s1)c1cc(-c2cccs2)nc2ccccc12	-9%	0%	-34%	u	u	49%
Cc1cc(=O)[nH]c(/N=C(\N)Nc2ccc3c(c2)OCCO3)n1	22µM*	-2%	-24%	u	-8%	-18%
O=c1c2ccccc2nnn1CSc1ccc2c(c1)OCCO2	26%	u	6%	u	-4%	46%
CC(C)CC(=O)N1CCN(Cc2cccc(F)c2)CC1	-46%[12.7 µM]	0%	56µM*	u	4.5µM*	u
COc1ccc(N2CCC(N3CCC4(CCNCC4)C3)CC2)cc1	x	x	x	16%	x	x
Cc1ccc(C)c(-n2c(-c3ccco3)n[nH]c2=S)c1	x	-27%	x	-53%	8.9µM*	-23%
CCN1/C(=C2/OC(=S)N(C)C2=O)Sc2ccccc21	u	0%	-7%	15%	-5%	56%
CCCCc1nnc(NC(=O)CN2C(=O)c3ccccc3C2=O)s1	-34%	-5%	-37%	-7%	-1%	19%
C=CCNC(=O)C1=NOC(CNC(=O)c2c(-c3ccccc3Cl)noc2C)C1 (stereo not drawn)	6%[59 µM]	1%	-6%	-5%	15%	29%
COc1ccccc1N1CCN(S(=O)(=O)c2cc(C)sc2C)CC1	-5%	-3%	4%	20%	-5%	43%
Cc1ccc(C(=O)Nc2ccc(CN3CCN(C)CC3)c(C(F)(F)F)c2)cc1C#Cc1cnc2cccnn12	x	x	x	0.34µM*	x	x
